Where “and” joins values, the source holds several entries; their conditions need not be identical. Equal values may be shown once. Inconclusive results are not listed. Where a call stands in place of a potency, no number is given. Where a structure was tested more than once in an assay, its records may differ in their call. Calls of active or inactive are those of the source. Unless noted, calls come from the whole dose curve; as a rule, active = well fitted curve in the direction sought with a large enough effect in the repeat runs; inconclusive = weak or mixed curves; inactive = no such curve, though single readings can be large; an effect the other way counts as inactive or inconclusive.
Assays:
[1] = qHTS assay to test for compound auto fluorescence at 535 nm (green) in HEK293 cells (AID 720680); settings: green autofluorescence 485/535 nm; series mostly up to 91.3 µM
[2] = qHTS assay to test for compound auto fluorescence at 460 nm (blue) in HEK293 cell free culture (AID 720681); settings: cell-free medium, autofluorescence 405/460 nm (blue); series mostly up to 91.3 µM
Outline: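 Test compounds were pinned into cell-free culture medium (DMEM with 10% FBS) and fluorescence was read directly at Ex/Em 405/460 nm. Signals were expressed as fluorescence equivalents of triamterene, with DMSO vehicle as control.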

[3] = qHTS assay to test for compound auto fluorescence at 535 nm (green) in HEK293 cell free culture (AID 720682); settings: cell-free medium, green autofluorescence 485/535 nm, stronger effect = higher value; series mostly up to 91.3 µM
Outline: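 Each library compound, or DMSO control, is added by pintool to medium alone, comprising DMEM and 10% FBS. Emission at 535 nm following 485 nm excitation is quantified against fluorescein.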

[4] = qHTS assay to test for compound auto fluorescence at 590 nm (red) in HEK293 cell free culture (AID 720683); settings: cell-free medium autofluorescence, Ex540/Em590 red; series mostly up to 91.3 µM
Outline: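 Tox21 10K library compounds were pinned into cell-free DMEM with 10% FBS and fluorescence was read at excitation 540 nm. Activity is expressed as Rose Bengal sodium equivalency.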

[5] = qHTS assay to test for compound auto fluorescence at 590 nm (red) in HepG2 cell free culture (AID 720684); settings: cell-free medium autofluorescence, red 540/590 nm; series mostly up to 91.3 µM
Outline: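 Ex 540 / Em 590 nm read of compound in cell-free MEM (10% FBS). Rose Bengal sodium reference.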

[6] = qHTS assay to test for compound auto fluorescence at 460 nm (blue) in HepG2 cell free culture (AID 720685); settings: Cell-free culture medium, blue autofluorescence 405/460 nm; series mostly up to 91.3 µM
Outline: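 Cell-free plates of MEM plus 10% FBS received 23 nL compound or DMSO vehicle; blue-channel (405/460 nm) intensity scored against triamterene as reference fluorophore.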

[7] = qHTS assay to test for compound auto fluorescence at 460 nm (blue) in HepG2 cells (AID 720687); settings: autofluorescence 405/460 nm, 1 h; series mostly up to 91.3 µM
Outline: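 Cells (2,000/well in MEM with 10% FBS) attached overnight at 37 C, then were exposed to compound or DMSO for 1 hr at 37 C, 5% CO2. Fluorescence read at Ex/Em 405/460 nm, expressed as triamterene-equivalent signal.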

[8] = qHTS assay to identify small molecule antagonists of the glucocorticoid receptor (GR) signaling pathway - cell viability counter screen (AID 720693); settings: GR-bla HeLa viability, CellTiter-Glo luminescence, 18 h, with 5 nM dexamethasone present; series mostly up to 58.5 µM; note: nearly all actives have a fitted effect of over 55% in size; note: potency is the fitted concentration of half-maximal effect
[9] = qHTS assay for identifying genotoxic compounds that show differential cytotoxicity against isogenic chicken DT40 cell lines with known DNA damage response pathways - wild type cell line (AID 743012); settings: DT40 wild type chicken cells viability, CellTiter-Glo, 40 h; series mostly up to 68.4 µM; note: nearly all actives have a fitted effect of over 60% in size; note: potency is the fitted concentration of half-maximal effect
Outline: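 Viability of DNA repair-proficient chicken DT40 cells was assessed by CellTiter-Glo luminescence following 40 h compound exposure at 37 C/5% CO2.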

[10] = qHTS assay for identifying genotoxic compounds that show differential cytotoxicity against isogenic chicken DT40 cell lines with known DNA damage response pathways - Rev3 mutant cell line (AID 743014); settings: chicken DT40 Rev3-/- viability, CellTiter-Glo, 40 h; series mostly up to 68.4 µM; note: nearly all actives have a fitted effect of over 55% in size; note: potency is the fitted concentration of half-maximal effect
[11] = qHTS assay for identifying genotoxic compounds that show differential cytotoxicity against isogenic chicken DT40 cell lines with known DNA damage response pathways - Rad54/Ku70 mutant cell line (AID 743015); settings: DT40 Rad54/Ku70 mutant viability, CellTiter-Glo, 40 h; series mostly up to 66.8 µM; note: nearly all actives have a fitted effect of over 60% in size; note: potency is the fitted concentration of half-maximal effect
[12] = qHTS assay to identify small molecule antagonists of the androgen receptor (AR) signaling pathway - cell viability counter screen (AID 743033; note: nearly all actives have a fitted effect of over 45% in size; note: potency is the fitted concentration of half-maximal effect); settings: AR-bla HEK293 viability, CellTiter-Glo luminescence, 16 h; series mostly up to 58.5 µM
[13] = qHTS assay to identify small molecule antagonists of the androgen receptor (AR) signaling pathway using the MDA cell line - cell viability counter screen (AID 743041; note: nearly all actives have a fitted effect of over 45% in size; note: potency is the fitted concentration of half-maximal effect); settings: MDA-kb2 viability, CellTiter-Fluor, 16 h, cells co-treated with R1881 androgen agonist; series mostly up to 70.3 µM
Outline: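 In this qHTS counter assay, fluorescence intensity after CellTiter-Fluor addition indicated viability of MDA-kb2 AR-luc cells given compounds and R1881 for 16 h at 37C.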

[14] = target: Glucocorticoid receptor (Homo sapiens) (UniProt P04150); test: qHTS assay to identify small molecule agonists of the glucocorticoid receptor (GR) signaling pathway (AID 720691; active = well fitted activation curve with a large enough effect in the signal ratio in the repeat runs, not every such curve was filed as active; the % refers to the signal ratio); settings: GR-bla HeLa, beta-lactamase reporter ratio, 18 h; series mostly up to 62.4 µM
Glucocorticoid receptor (Homo sapiens), sequence (P04150 whole entry, looked up): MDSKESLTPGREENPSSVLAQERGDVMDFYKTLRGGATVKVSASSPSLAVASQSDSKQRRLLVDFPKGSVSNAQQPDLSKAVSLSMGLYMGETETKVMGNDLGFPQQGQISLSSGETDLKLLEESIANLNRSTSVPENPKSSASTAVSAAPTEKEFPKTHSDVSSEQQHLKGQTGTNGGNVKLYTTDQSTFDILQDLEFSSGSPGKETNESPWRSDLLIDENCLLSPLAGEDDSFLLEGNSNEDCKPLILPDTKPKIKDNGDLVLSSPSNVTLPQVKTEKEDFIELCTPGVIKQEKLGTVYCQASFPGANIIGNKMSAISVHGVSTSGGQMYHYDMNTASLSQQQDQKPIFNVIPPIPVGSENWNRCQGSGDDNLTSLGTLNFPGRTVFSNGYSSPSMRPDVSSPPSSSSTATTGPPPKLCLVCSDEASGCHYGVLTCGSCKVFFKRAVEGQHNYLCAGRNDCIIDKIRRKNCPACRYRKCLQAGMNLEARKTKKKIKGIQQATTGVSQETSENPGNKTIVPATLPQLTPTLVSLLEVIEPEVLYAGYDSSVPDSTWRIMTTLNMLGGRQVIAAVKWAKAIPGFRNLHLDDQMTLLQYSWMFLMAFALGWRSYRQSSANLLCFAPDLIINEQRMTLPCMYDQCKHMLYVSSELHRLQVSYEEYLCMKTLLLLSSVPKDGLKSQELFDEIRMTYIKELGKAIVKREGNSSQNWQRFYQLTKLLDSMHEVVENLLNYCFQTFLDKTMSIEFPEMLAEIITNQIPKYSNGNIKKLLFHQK
Outline: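 Compounds in DMSO, alongside positive controls, were added to GR-bla HeLa reporter cells and incubated 18 h at 37 C; GRE-driven beta-lactamase was detected by fluorescence after 2 h with FRET substrate at room temperature.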

[15] = target: Glucocorticoid receptor (Homo sapiens) (UniProt P04150); test: qHTS assay to identify small molecule antagonists of the glucocorticoid receptor (GR) signaling pathway (AID 720692; active = well fitted inhibition curve with a large enough effect in the signal ratio in the repeat runs, not every such curve was filed as active; the % refers to the signal ratio; note: potency is the fitted concentration of half-maximal effect); settings: GR-bla HeLa, beta-lactamase FRET ratio, dexamethasone-stimulated, 18 h; series mostly up to 58.5 µM
Outline: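 In a 1536-well cell format, compounds were added 4 h after seeding GR-bla HeLa cells, together with dexamethasone at 5 nM final; reporter activity was measured by FRET-substrate fluorescence following 18 h at 37 C.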

SMILES	outcome [1]	outcome [2]	outcome [3]	outcome [4]	outcome [5]	outcome [6]	outcome [7]	Potency [8]	Potency [9]	Potency [10]	Potency [11]	Potency [12]	Potency [13]	outcome [14]	Potency [15]
O=C(O)C(Cl)(Cl)Cl	inactive	inactive	inactive	inactive	inactive	inactive	inactive	inactive	inactive	inactive	inactive	inactive	inactive		
COCC(=O)N(c1c(C)cccc1C)C(C)C(=O)OC (stereo not drawn)	inactive	inactive	inactive	inactive	inactive	inactive	inactive	inactive	inactive and 61 µM (active)	inactive and 61 µM (active)	inactive	inactive	inactive		
Oc1ccccc1-c1ccccc1	inactive	inactive	inactive	inactive	inactive	inactive	inactive	inactive	inactive	inactive	inactive	inactive	inactive		
CCCCCC[n+]1ccccc1	inactive	inactive	inactive	inactive	inactive	inactive	inactive	inactive				55.5 µM (active) and 55.3 µM (active) and inactive			
CCn1cc[n+](C)c1C	inactive	inactive	inactive	inactive	inactive	inactive	inactive	inactive	inactive	inactive	inactive	inactive	inactive		
O=S(=O)(O)O	inactive	inactive	inactive	inactive	inactive	inactive	inactive	inactive	inactive and 27.3 µM (active)	inactive and 61.1 µM (active)	inactive and 48.6 µM (active)	inactive	inactive		
CCNc1nc(Cl)nc(NCC)n1	inactive	inactive	inactive	inactive	inactive	inactive	inactive	inactive	inactive	inactive	inactive	inactive	inactive	inactive	inactive
CCCCn1cc[n+](C)c1C	inactive	inactive	inactive	inactive	inactive	inactive	inactive	inactive	inactive	inactive	inactive	inactive	inactive		
CC[N+](CC)(CC)CC	inactive	inactive	inactive	inactive	inactive	inactive	inactive	inactive	inactive	inactive	inactive	inactive	inactive	inactive	inactive
Cc1cc(-c2ccc(N)c(C)c2)ccc1N	inactive	inactive	inactive	inactive	inactive	inactive	inactive	inactive	inactive	inactive and 34.3 µM (active)	inactive and 60.9 µM (active)	inactive	inactive		
CCCC[n+]1ccccc1C	inactive	inactive	inactive	inactive	inactive	inactive	inactive	inactive	inactive	inactive	inactive	inactive	inactive		
Nc1ccc(-c2ccc(N)cc2)cc1	inactive	inactive	inactive	inactive	inactive	inactive	inactive	inactive		61.1 µM (active)		inactive	inactive	inactive	inactive
COP(=O)(OC)C(O)C(Cl)(Cl)Cl (stereo not drawn)	inactive	inactive	inactive	inactive	inactive	inactive	inactive	inactive	inactive	inactive	inactive	inactive	inactive	inactive	inactive
O=c1[nH]c(=O)n(Cl)c(=O)n1Cl	inactive	inactive	inactive	inactive	inactive	inactive	inactive	inactive	inactive	inactive	inactive	inactive	inactive	inactive	inactive
CCCC[N+]1(C)CCCC1	inactive	inactive	inactive	inactive	inactive	inactive	inactive	inactive	inactive	inactive	inactive	inactive	inactive		
CCCCCCn1cc[n+](C)c1	inactive	inactive	inactive	inactive	inactive	inactive	inactive	inactive					31.9 µM (active) [middle of 5 runs]		
CN(C)[C@@H]1C(=O)C(C(N)=O)=C(O)[C@@]2(O)C(=O)C3=C(O)c4c(O)cccc4[C@@](C)(O)[C@H]3[C@H](O)[C@@H]12	inactive	inactive	inactive	inactive	inactive	inactive	inactive	inactive	inactive and 68 µM (active) and 43.3 µM (active)	inactive and 43.3 µM (active)	inactive and 48.6 µM (active)	inactive	inactive		
CCCCCCCCCCn1cc[n+](C)c1	inactive	inactive	inactive	inactive	inactive	inactive	inactive	49.5 µM (active) and 40 µM (active) and 48.9 µM (active)				2.48 µM (active)	872 nM (active) and 559 nM (active) and 193 nM (active)	inactive	15.6 µM (active) and 39.1 µM (active)

— PubChem BioAssay (Tox21)
